The list is not random: actives were taken first. Their share in the collection is about 4.2%.
NALP1 inh: NALP1 inflammasome inhibitors in reconstituted yeast, colorimetric, S. cerevisiae, triplicate retest; S. cerevisiae NALP1/ASC/caspase-1 growth, X-gal OD620, 72 h; inhibition, % at 10 µM; actives 0.61% (n = 280,000); AID 2071, 2009; in the data active means inhibition mostly above about 24%, no sharp cut-off; inactive means mostly below about 32%
tim10-1 inh: growth inhibitors of tim10-1 mutant yeast, primary screen, luminescence, uHTS. S. cerevisiae tim10-1 ts strain growth, BacTiter-Glo, 24 h. inhibition, % at 20 µM. actives 2.2% (n = 330,000). AID 463190, 2010;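 active means inhibition of at least 40%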;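 further: mutant grown at 25 °C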
tim23-1 inh: growth inhibitors of tim23-1 mutant yeast, primary screen, luminescence, uHTS; S. cerevisiae tim23-1 growth, BacTiter-Glo luminescence, 24 h; inhibition, % at 20 µM; actives 1.3% (n = 330,000); AID 463212, 2010;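 active means growth inhibition of the mutant yeast at or above 50%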;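 further: temperature-sensitive mutant grown at 25 °C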
TIM10 inh: growth inhibitors of isogenic TIM10 control yeast, primary screen, counter-screen for tim10-1 yeast inhibitor project, luminescence, uHTS; inhibition, % at 10 µM; actives 1.4% (n = 330,000); S. cerevisiae TIM10 strain growth, BacTiter-Glo luminescence, 24 h;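 active means inhibition of 40% or more at the single tested concentration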;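 further: wild-type TIM10 isogenic control strain grown at permissive 25 °C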
NALP3 yeast inh: NALP3 inflammasome inhibitors in reconstituted yeast, primary screen, luminescence, uHTS | Yeast reconstituted NLRP3/ASC/caspase-1, beta-gal luminescence, 24 h | AID 2825, 2010 | inhibition, % at 10 µM | actives 0.39% (n = 330,000);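 active means inhibition of 50% or more; inactive means inhibition below 50%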
V-ATPase pH: regulators of yeast V-ATPase proton pumping, primary screen, pHLuorin cytosolic pH fluorescence; S. cerevisiae; response, % at 10 µM; actives 0.37% (n = 350,000); AID 504577, 2011; in the data active means response mostly above about 7.3%, no sharp cut-off; inactive means mostly below about 5.4%; further: actives read high
tim10-1 conf: growth inhibitors of tim10-1 mutant yeast, confirmation, single concentration, luminescence, S. cerevisiae; shares compounds with tim10-1 inh; S. cerevisiae tim10-1 ts strain growth, BacTiter-Glo, 24 h; inhibition, % at 20 µM; actives 56% (n = 7,400); AID 463213, 2010;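 active means inhibition of yeast growth at or above a set limit in either of two repeat tests at 20 µM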;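 further: tim10-1 mutant grown at permissive 25 °C to find synthetic lethal compounds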
Numbers stand for hits; – = inactive; · = no result given.

SMILES | NALP1 inh | tim10-1 inh | tim23-1 inh | TIM10 inh | NALP3 yeast inh | V-ATPase pH | tim10-1 conf
COc1ccccc1N1C(=O)CC(Sc2nccc(C)n2)C1=O (stereo unspecified) | – | – | – | – | – | – | ·
N/C(=N\OC(=O)CSc1ccccc1)c1ccc([N+](=O)[O-])cc1 | – | – | – | – | – | – | ·
CNNC(=S)Nc1cccc(C(F)(F)F)c1 | – | – | – | – | – | – | ·
COc1ccc(/C=C(\CC(=O)O)c2nc3ccccc3o2)cc1 | – | – | – | – | – | – | ·
CCOC(=O)N1CCN(C(=O)c2ccc(NC(=O)c3ccc(C)cc3)cc2)CC1 | · | 44 | – | – | – | – | –
CC1(C)C2CCC(C2)C1C/C=N/NC(N)=S (stereo unspecified) | – | 45.6 | – | – | – | – | –
Cc1ccc(C(C)C)c(OCC(=O)Nn2c(C)nc3ccccc3c2=O)c1 | – | 46.7 | – | – | – | – | –
Cc1cc(C(F)F)n2nc(C(=O)Nc3sc4c(c3C#N)CCC4)nc2n1 | – | 42.1 | – | – | – | – | 35.0
Cc1csc(SCC(=O)Nc2ccc(Cl)cn2)n1 | – | – | – | – | – | – | ·
CN(C)C(CNS(=O)(=O)c1ccc2ccccc2c1)c1ccccc1 (stereo unspecified) | – | – | – | – | – | – | ·
Cc1ccccc1-n1c(SCC(=O)Nc2ccccc2Cl)nc2n[nH]c(C)c2c1=N | – | 42 | – | – | – | – | –
Cc1ccccc1/C=C/C(=O)c1ccc([N+](=O)[O-])o1 | · | 67.2 | – | – | – | · | 71.2
Cc1cc(=O)oc2cc(OCc3ccc(C(=O)N4CCN(c5ccccc5)CC4)cc3)ccc12 | – | 43 | – | – | – | – | –
CC(=O)C1=C(C)OC(N)=C(C#N)C1c1cc2cccc(C)c2nc1Cl (stereo unspecified) | – | 45.6 | – | – | – | – | –
Cc1cc(/C=C2\Sc3ccccc3N2C)cc(C)[n+]1CC1CCCO1 (stereo unspecified) | – | 57 | – | – | – | – | –
COc1cc(C2Nc3cccc4cccc(c34)N2)cc(OC)c1O | – | – | – | – | – | – | ·
Nc1nc2c(s1)COc1ccccc1-2 | – | – | – | – | – | – | ·
Cc1cc(C)nc(-n2nc(C)cc2Nc2ccccc2)n1 | – | 41 | – | – | – | – | –
CCCCN1C(=O)C(=O)N(CC(=O)Nc2ccc(C(N)=O)cc2)C1=O | · | – | – | – | – | – | ·
COc1ccc([C@H]2[C@H]3C=CC[C@@H](C)[C@@H]3C(=O)N2Cc2ccccc2)cc1Cl | – | 42.3 | – | – | – | – | –
CCOC(=O)c1ccc2[nH]c3ccccc3c2c1 | – | – | – | – | – | – | ·
COc1cccc(/C=N/NC(=O)CSc2ccccc2C)c1OC | – | – | – | – | – | – | ·
COc1ccc(C=O)cc1OS(=O)(=O)c1ccccc1[N+](=O)[O-] | – | – | – | – | – | – | ·
Fc1ccc(-c2nc(-c3cnccn3)no2)c(Cl)c1 | – | – | – | – | – | – | ·
CCN(CC)S(=O)(=O)c1ccc2oc(C(=O)N3CCc4ccccc4C3)c(C)c2c1 | – | 43 | – | – | – | – | 30
SMILES | NALP1 inh | tim10-1 inh | tim23-1 inh | TIM10 inh | NALP3 yeast inh | V-ATPase pH | tim10-1 conf
OCCOc1ccc(C2=NCCO2)cc1 | – | – | – | – | – | – | ·
CC1CCCCC1NC(=S)NC(=O)c1sc2ccccc2c1Cl (stereo unspecified) | – | – | – | – | – | – | ·
Cc1ccc(NC(=S)NCCSc2ccc(Cl)cc2)c(C)c1 | – | – | – | – | – | – | ·
COc1ccc(/C=C/C(=O)CC(O)(c2ccccc2)C(F)(F)F)cc1 (stereo unspecified) | – | 47 | – | – | – | – | 36
CC1(C)OC(=O)N(c2ccccc2)C12C=Cc1c(ccc3ccccc13)O2 (stereo unspecified) | – | 42.5 | – | – | – | – | –
O=[N+]([O-])c1ccc(C(=S)N2CCN(c3ccc(F)cc3)CC2)cc1 | – | 43 | – | – | – | – | –

Assay outcomes (PubChem BioAssay)
